Compound activity: PubChem BioAssay, several laboratories
Sampled rows, rich in hits. Any-hit rate of the full collection: about 1.8%.
RN4220 kill: kills Staphylococcus aureus RN4220 | S. aureus RN4220 growth, OD600, 16 h | inhibition, % (no concentration beside the values) | 330,000 tested, 0.33% active | AID 1259311; in the data active = inhibition above about 85%
ugtP null kill: kills S. aureus RN4220 lacking UgtP; S. aureus RN4220 ugtP deletion, OD600 growth, 16 h; growth inhibition, % (test concentration not listed); 330,000 tested, 0.54% active; AID 1259309; in the data active = growth inhibition above about 68%
PriA SSB inh: blocks PriA binding to SSB C-terminal tail. inhibition, % at 33 µM. 430,000 tested, 0.6% active. AlphaScreen SSBct-PriA binding, biotinylated peptide; in the data active = inhibition mostly above about 37%, no sharp cut-off; inactive = mostly below about 20%
PfHsp40 yeast: rescue of PfHsp40-mediated yeast toxicity; S. cerevisiae expressing PfHsp40, growth rescue, ATP luminescence; growth rescue, % at 12.5 µM; 340,000 tested, 0.68% active; in the data active = growth rescue above about 28%, passing the limit was not always enough;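 also: yeast W303a lacking pdr1 and pdr3 grown in galactose medium; growth measured after three days at 30 °C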
VHR inh abs: inhibitors of human VHR1 phosphatase (DUSP3); P51452; recombinant VHR phosphatase, pNPP absorbance; inhibition, % at 13.3 µM; 290,000 tested, 0.52% active; in the data active = inhibition above about 50%
Target sequence (P51452 whole entry, looked up): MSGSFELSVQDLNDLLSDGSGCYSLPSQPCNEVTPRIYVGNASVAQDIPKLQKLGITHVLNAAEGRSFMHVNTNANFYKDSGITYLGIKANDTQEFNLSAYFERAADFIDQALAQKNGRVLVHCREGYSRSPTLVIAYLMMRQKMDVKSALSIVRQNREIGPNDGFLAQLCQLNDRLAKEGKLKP
Mtb hypoxia inh: Mtb hypoxia fluorescent reporter inhibition; 300,000 tested, 0.1% active; fluorescence inhibition, % (concentration not given with the values); M. tuberculosis hypoxia-regulated fluorescent reporter, fluorescence; in the data active = fluorescence inhibition mostly above about 23%, no sharp cut-off; inactive = mostly below about 17%
Numbers stand for hits.

Cc1ccnc(Nc2cc(NCCNS(=O)(=O)c3ccccc3Cl)ncn2)c1 was read as PriA SSB inh inactive.
Screening CCc1ccccc1N(C(=O)c1cccs1)C1C=CS(=O)(=O)C1 (configuration not stated) returned RN4220 kill inactive, ugtP null kill inactive, PriA SSB inh inactive, PfHsp40 yeast 34, VHR inh abs inactive and Mtb hypoxia inh inactive.
For O=C(CCc1cn2ccccc2n1)NC1CCCc2c1cnn2-c1ccccc1F (configuration not stated) the results were RN4220 kill inactive, ugtP null kill inactive, PriA SSB inh inactive, PfHsp40 yeast inactive, VHR inh abs 50 and Mtb hypoxia inh inactive.
O=C(NNC(=S)Nc1ccccc1)c1cc(-c2cccnc2)nc2ccccc12 was read as RN4220 kill inactive, ugtP null kill inactive, PriA SSB inh inactive, PfHsp40 yeast inactive, VHR inh abs inactive and Mtb hypoxia inh inactive.
Screening CC(C)Oc1ccc(C(=O)Nc2nnc(Cc3cccs3)o2)cc1 returned PriA SSB inh inactive.
For CC1CCCN(c2ccc(C(=O)Nc3cccnc3)cc2[N+](=O)[O-])C1 (configuration not stated) the results were RN4220 kill inactive, ugtP null kill inactive, PriA SSB inh inactive, PfHsp40 yeast inactive, VHR inh abs 52 and Mtb hypoxia inh inactive.
COC(=O)c1ccccc1NC(=O)c1ccccc1OC was read as RN4220 kill inactive, ugtP null kill inactive, PriA SSB inh inactive, PfHsp40 yeast inactive and VHR inh abs inactive.
For O=C(OCC(=O)c1c[nH]c2ccccc12)c1ccc([N+](=O)[O-])s1 the results were RN4220 kill inactive, ugtP null kill 101, PriA SSB inh inactive, PfHsp40 yeast inactive, VHR inh abs inactive and Mtb hypoxia inh inactive.
CCCCOC(=O)CSC1=C(C#N)C(c2cccc3ccccc23)CC(=O)N1 (configuration not stated) was read as PriA SSB inh inactive.
COc1cc2c(cc1OC)C(=O)N1C3c4cc(Cl)ccc4OCC3C(c3ccccc3)[C@]1(C)C(=O)N2 (some centres not stated) was read as RN4220 kill inactive, ugtP null kill inactive and Mtb hypoxia inh inactive.
Screening CCCCCCCCn1c(NS(=O)(=O)c2ccc(C)cc2)c(S(=O)(=O)c2ccc(C)cc2)c2nc3ccccc3nc21 returned PriA SSB inh 54.2.
Screening Fc1ccc2c(c1)C(=NNc1ccccn1)CCS2 returned RN4220 kill inactive, ugtP null kill inactive, PriA SSB inh inactive and Mtb hypoxia inh inactive.
`O=C(Cc1ccc(F)cc1)NCCn1ncc2c(N3CCN(c4ncccn4)CC3)ncnc21` gave PriA SSB inh inactive.
c1ccc(CNc2nc(NCc3ccccc3)c3ccccc3n2)cc1 was read as RN4220 kill 92, ugtP null kill 101, PriA SSB inh inactive, PfHsp40 yeast inactive, VHR inh abs inactive and Mtb hypoxia inh inactive.
O=C(/C=C/c1ccc([N+](=O)[O-])s1)Nc1ccc2c3c(cccc13)CC2 was read as PriA SSB inh inactive.
`N#C/C(=C\Nc1ccccc1O)c1nc2ccccc2o1` gave RN4220 kill inactive, ugtP null kill inactive, PriA SSB inh inactive, PfHsp40 yeast 452, VHR inh abs inactive and Mtb hypoxia inh inactive.
Screening O=c1[nH]c(-c2ccccn2)cs1 returned PriA SSB inh 63.
`COc1ccc(C2SCCN2C(=O)Cc2c(C)noc2C)cc1` (configuration not stated) gave PriA SSB inh inactive.
`COc1cccc(C(=O)NCCn2ncc3c(=O)n(Cc4ccc(F)cc4)cnc32)c1` gave PriA SSB inh inactive.
`COc1ccc(S(=O)(=O)NC[C@H]2CCCO2)cc1C(=O)O` gave PriA SSB inh inactive.
Cc1cc(C)n(S(=O)(=O)c2ccc3c(c2)C(=O)c2ccccc2C3=O)n1 was read as PriA SSB inh inactive.
CON=C(CS(=O)Cc1ccccc1Cl)c1ccc(Cl)cc1Cl (configuration not stated) was read as RN4220 kill inactive, ugtP null kill inactive, PriA SSB inh inactive and Mtb hypoxia inh inactive.
Screening CC(C)(C)c1ccc(-c2nnc3sc(-c4cnccn4)nn23)cc1 returned PriA SSB inh 51.
Screening O=C(CSc1cccc2cccnc12)NN=Cc1cccnc1 returned RN4220 kill inactive, ugtP null kill inactive, PriA SSB inh 83.4 and Mtb hypoxia inh inactive.
`COC(=O)c1[nH]c2c(c1C)C(=O)CC(c1ccc(OC)c(OC)c1)C2` (configuration not stated) gave RN4220 kill inactive, ugtP null kill inactive, PriA SSB inh inactive, PfHsp40 yeast inactive, VHR inh abs inactive and Mtb hypoxia inh inactive.
Screening CN(C)c1ccc(C=c2c3ccccc3n3c2cc(-c2ccccc2)[n+]3C)cc1 returned PriA SSB inh inactive and PfHsp40 yeast inactive.
For Cc1nc(-c2ccco2)sc1C(=O)O the results were PriA SSB inh inactive.
`Cc1nnc(NCc2ccccc2)c2ccccc12` gave RN4220 kill inactive, ugtP null kill inactive, PriA SSB inh inactive, PfHsp40 yeast inactive, VHR inh abs inactive and Mtb hypoxia inh 81.
`O=C(O)CCNc1cc(N2CCN(C(=O)c3ccco3)CC2)c2noc3c2c1C(=O)c1ccccc1-3` gave PriA SSB inh 54, PfHsp40 yeast inactive and VHR inh abs inactive.
`Cc1cccc(C(=O)NNC(=S)NC(=O)c2ccccc2)c1` gave RN4220 kill inactive, ugtP null kill inactive, PriA SSB inh inactive, PfHsp40 yeast 127.2 and Mtb hypoxia inh inactive.
Screening COc1ccc(C(=O)C(=CO)N=Nc2ccc(F)cc2)cc1 returned RN4220 kill inactive, ugtP null kill inactive, PriA SSB inh inactive and Mtb hypoxia inh inactive.
`CC12COC3(C(=O)NC4CCCCC4)CC1CCC32C` (configuration not stated) gave PriA SSB inh inactive.
Cc1cn2c(=O)c(C(=O)NCC3CCCC(CNC(=O)c4cnc5sc(C)cn5c4=O)C3)cnc2s1 (configuration not stated) was read as PriA SSB inh inactive.
CCN(CC)C(=O)CSc1nc2c(sc(=S)n2-c2ccccc2)c(=O)n1-c1ccc(OC)cc1OC was read as RN4220 kill inactive, ugtP null kill inactive, PriA SSB inh inactive, PfHsp40 yeast inactive, VHR inh abs inactive and Mtb hypoxia inh inactive.
